Data on 20 compounds can be found in PubChem BioAssay (EPA / NIEHS).

The AC50 is the concentration at which the activity in the assay is half-maximal.

Results filed as inconclusive are left out. Active and inactive are the calls of the source. How the source made its calls: active means hit-call score of the fitted dose curve at least 0.9, where 1 is the maximum; inconclusive means response in the unintended direction; inactive means score below 0.9.

Assay [1] is described as follows: TOX21_p53_BLA_p2_viability: Viability Assessment in the Tox21 HCT-116 p53 Agonism Beta-lactamase Assay, Phase 2 (AID 2283591).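 Further: compound exposure lasted 16 h at 37 °C; actives lower the ATP signal meaning cytotoxicity.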 The method, boiled down: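 Cytotoxicity readout: CellTiter-Glo ATP luminescence, 30 min at room temperature, after the beta-lactamase read. Cells were HCT116 exposed 16 h at 37C to compounds pin-transferred at 217-fold dilution from DMSO stocks.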

In assay [2] the target is Cellular tumor antigen p53 (Homo sapiens) (UniProt P04637). Put plainly: TOX21_p53_BLA_p2_ratio: Tox21 HCT-116 p53 Agonism Beta-lactamase Assay, Ratio, Phase 2 (AID 2283592). The gist of the method: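 DMSO-normalized, positive-direction endpoint derived from the 460 nm/530 nm FRET ratio in HCT116 p53 beta-lactamase reporter cells exposed 16 h at 37C and loaded with CCF4-AM for 2 h.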

The nature of assay [3]: TOX21_p53_BLA_p3_viability: Viability Assessment in the Tox21 HCT-116 p53 Agonism Beta-lactamase Assay, Phase 3 (AID 2283593).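 Further: cells exposed to compound for 16 h before reading.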 The method, boiled down: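 Cellular ATP was quantified by CellTiter-Glo luminescence, read after 30 min at room temperature. Beforehand, HCT116 cells (4000/well) received compound 5 h post-seeding, 217-fold diluted from DMSO, then incubated 16 h at 37C.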

Assay [4] concerns the target Cellular tumor antigen p53 (Homo sapiens) (UniProt P04637). Put plainly: TOX21_p53_BLA_p3_ratio: Tox21 HCT-116 p53 Agonism Beta-lactamase Assay, Ratio, Phase 3 (AID 2283596). The gist of the method:
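Cells were seeded at 4000/well, rested 5 h at 37C, then dosed with DMSO compound solutions (217-fold dilution) for 16 h. CCF4-AM substrate was loaded for 2 h at room temperature, and the 460/530 nm emission ratio was fitted for gain of signal versus DMSO.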

A short description of assay [5]: TOX21_p53_BLA_p4_viability: Viability Assessment in the Tox21 HCT-116 p53 Agonism Beta-lactamase Assay, Phase 4 (AID 2283597).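 Further: hits lower the luminescence signal meaning cytotoxicity.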 The method, boiled down:
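In this multiplexed secondary endpoint, HCT116 cells (4000 per well, compound at 5 h, 16 h treatment) received CellTiter-Glo after the beta-lactamase read. Luminescence after 30 min RT reflects ATP, and falling signal marks cytotoxicity.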

Assay [6] addresses Cellular tumor antigen p53 (Homo sapiens) (UniProt P04637). The assay is described as follows: TOX21_p53_BLA_p5_ratio: Tox21 HCT-116 p53 Agonism Beta-lactamase Assay, Ratio, Phase 5 (AID 2283599). The gist of the method:
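Beta-lactamase reporter ratio (blue 460 nm over green 530 nm, 405 nm excitation) after 2 h CCF4-AM loading, in HCT-116 cells exposed 16 h at 37 C to compounds pinned at 217-fold dilution. Increases relative to DMSO baseline scored.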

Assay [7] is described as follows: TOX21_p53_BLA_p5_viability: Viability Assessment in the Tox21 HCT-116 p53 Agonism Beta-lactamase Assay, Phase 5 (AID 2283600). The gist of the method: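 Here cell health was gauged by ATP levels in wells holding 4000 cells, each treated 16 h with DMSO-delivered compounds at 217-fold dilution; reduced luminescence marked toxicity.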
In assay [8] the target is Cellular tumor antigen p53 (Homo sapiens) (UniProt P04637). Put plainly: TOX21_p53_BLA_p4_ratio: Tox21 HCT-116 p53 Agonism Beta-lactamase Assay, Ratio, Phase 4 (AID 2283601). The method, boiled down:
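Signal is the blue/green (460nm/530nm) ratio of cleaved versus uncleaved CCF4-AM substrate, read after 2 h substrate loading. Cells were HCT116 carrying the p53-responsive beta-lactamase reporter, dosed 16 h at 37C, 5% CO2; CellTiter-Glo measured in parallel.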

Cellular tumor antigen p53 (Homo sapiens), sequence (P04637 whole entry, looked up): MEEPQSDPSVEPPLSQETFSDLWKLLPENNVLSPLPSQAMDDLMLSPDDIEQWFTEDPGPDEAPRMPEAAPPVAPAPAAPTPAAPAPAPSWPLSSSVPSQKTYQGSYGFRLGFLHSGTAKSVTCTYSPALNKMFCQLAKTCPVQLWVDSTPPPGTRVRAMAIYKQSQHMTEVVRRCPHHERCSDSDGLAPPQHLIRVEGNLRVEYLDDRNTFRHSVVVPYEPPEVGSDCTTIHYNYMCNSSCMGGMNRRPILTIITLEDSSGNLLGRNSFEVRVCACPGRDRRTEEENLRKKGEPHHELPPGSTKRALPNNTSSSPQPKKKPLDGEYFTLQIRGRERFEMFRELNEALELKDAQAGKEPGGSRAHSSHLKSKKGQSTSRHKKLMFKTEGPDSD

Take `CN(C)CCN(C)CCN(C)C`: the result in assay [1], in assay [2], in assay [3], in assay [4], in assay [5] and in assay [6] was inactive. Also, the result in assay [7] and in assay [8] was inactive.

Take `Clc1ccc(C(Cn2ccnc2)OCc2c(Cl)cccc2Cl)c(Cl)c1` (stereo not given): the compound was classed as inactive in assay [1], in assay [3], in assay [5], in assay [6] and in assay [7]. Moreover, the values for the AC50 in assay [2], in assay [4] and in assay [8] were 17.7 µM (active), 17.9 µM (active) and 16.7 µM (active), respectively.

As to `CCCCCCCCOc1ccccc1C(=O)Nc1ccc(C(=O)OCC[N+](C)(CC)CC)cc1`, the concentration at half-maximal activity (AC50) in assay [1] was 28.9 µM (active); in assay [3], 30.5 µM (active); in assay [5] it was 19 µM (active); in assay [7] it was 32.8 µM (active). The result in assay [2], in assay [4], in assay [6] and in assay [8] was inactive.

`CC[C@H]1OC(=O)[C@H](C)C(=O)[C@H](C)[C@@H](O[C@@H]2O[C@H](C)C[C@H](N(C)C)[C@H]2O)[C@](C)(OC)C[C@@H](C)C(=O)[C@H](C)[C@H]2N(CCCCn3cnc(-c4cccnc4)c3)C(=O)O[C@]12C`: the compound was called inactive in assay [1], in assay [2], in assay [3], in assay [4], in assay [5] and in assay [6]. The compound was classed as inactive in assay [7] and in assay [8].

Turning to `CCCCCCCCNC(C)C(O)c1ccc(SC(C)C)cc1` (stereo not given), the AC50 in assay [1] was 22.4 µM (active); in assay [2] it was 35.8 µM (active); in assay [3] it was 15.2 µM (active); in assay [4], 18.7 µM (active); in assay [5], 18.3 µM (active); in assay [6], 23.9 µM (active). Besides, the AC50 is 19 µM (active) in assay [7] and 33.9 µM (active) in assay [8].

Consider `CCCCC(CC)COCCCN` (stereo not given), for which the outcome in assay [1], in assay [2], in assay [3], in assay [4], in assay [5] and in assay [6] was inactive. Moreover, the call in assay [7] and in assay [8] was inactive.

Regarding `Oc1ccc(Sc2ccc(O)cc2)cc1`, the outcome in assay [1], in assay [3], in assay [5], in assay [7] and in assay [8] was inactive. In addition, the AC50 in assay [2] is 69.4 µM (active); in assay [4], 69.8 µM (active); in assay [6], 70.4 µM (active).

For `CSc1nc2cc(Oc3cccc(Cl)c3Cl)c(Cl)cc2[nH]1`, the AC50 in assay [1] is 14.5 µM (active); in assay [2], 33.3 µM (active); in assay [3] it was 22.6 µM (active); in assay [4], 33.9 µM (active); in assay [5] it was 33.2 µM (active); in assay [8], 20.5 µM (active). Also, the result in assay [6] and in assay [7] was inactive.

In the case of `CCCOc1ccc(C(=O)OCCN(CC)CC)cc1N`, the result in assay [1], in assay [2], in assay [3], in assay [4], in assay [5] and in assay [6] was inactive. For the same compound, the compound was classed as inactive in assay [7] and in assay [8].

As to `COc1ccc(S(=O)(=O)Nc2nnc(CC(C)C)s2)cc1`, the compound was classed as inactive in assay [1], in assay [2], in assay [3], in assay [4], in assay [5] and in assay [6]. In addition, the compound was classed as inactive in assay [7] and in assay [8].

As to `CC(C)(C)C(=O)C(Oc1ccc(Cl)cc1)n1ccnc1` (stereo not given), the result in assay [1], in assay [2], in assay [3], in assay [4], in assay [5] and in assay [6] was inactive. Further, the compound was called inactive in assay [7] and in assay [8].

As for `Cc1cc(CC(=O)O)n(C)c1C(=O)c1ccc(Cl)cc1`, the result in assay [1], in assay [2], in assay [3], in assay [4], in assay [5] and in assay [6] was inactive. For the same compound, the compound was classed as inactive in assay [7] and in assay [8].

Regarding `O=C(O)CCCl`, the call in assay [1], in assay [2], in assay [3], in assay [4], in assay [5] and in assay [6] was inactive. The result in assay [7] and in assay [8] was inactive.

For the compound `COCC1=C(C(=O)OC(C)OC(=O)OC(C)C)N2C(=O)[C@@H](NC(=O)/C(=N\OC)c3csc(N)n3)[C@H]2SC1` (stereo not given in full), the outcome in assay [1], in assay [2], in assay [3], in assay [4], in assay [5] and in assay [6] was inactive. Moreover, the compound was classed as inactive in assay [7] and in assay [8].

For `CN1CCN(c2cc3c(nn2)Oc2ccccc2N3C)CC1`, the compound was called inactive in assay [1], in assay [2], in assay [3], in assay [4], in assay [5] and in assay [6]. The call in assay [7] and in assay [8] was inactive.

Consider `O=C(c1ccc(O)cc1)c1ccc(O)c(O)c1O`, for which the result in assay [1], in assay [2], in assay [3], in assay [4], in assay [5] and in assay [6] was inactive. The compound was called inactive in assay [7] and in assay [8].

As to `O=C(Oc1cccc2cccnc12)c1ccccc1`, the compound was called inactive in assay [1], in assay [2], in assay [3], in assay [4], in assay [5] and in assay [6]. Also, the outcome in assay [7] and in assay [8] was inactive.

Take `CC[C@@H](C(=O)O)[C@@H]1O[C@@H]([C@@H](C)[C@H](O)[C@H](C)C(=O)[C@H](CC)[C@H]2O[C@]3(C=C[C@@H](O)[C@]4(CC[C@@](C)([C@H]5CC[C@](O)(CC)[C@H](C)O5)O4)O3)[C@H](C)C[C@@H]2C)[C@@H](C)C[C@@H]1C`: the call in assay [1], in assay [3], in assay [5] and in assay [7] was inactive. In addition, the concentration at half-maximal activity (AC50) in assay [2] is 4.53 µM (active); in assay [4] it was 7.64 µM (active); in assay [6], 7.63 µM (active); in assay [8], 5.21 µM (active).

Consider `CCCCCCCCCCCCCCCCCCNC(=O)OC1CCN(C(=O)OC[C@H](COC(=O)N(Cc2cccc[n+]2CC)C(=O)c2ccccc2OC)OC)CC1`, for which the compound was called inactive in assay [1], in assay [2], in assay [3], in assay [4] and in assay [7]. In addition, the concentration at half-maximal activity (AC50) in assay [5] was 30.2 µM (active); in assay [6], 35.7 µM (active); in assay [8], 38.4 µM (active).

As to `CCCC1([C@H](O)C/C=C/[C@H]2[C@H](O)CC(=O)[C@@H]2CCCCCCC(=O)OC)CCC1`, the call in assay [1], in assay [2], in assay [3], in assay [4], in assay [6] and in assay [7] was inactive. For the same compound, the outcome in assay [8] was inactive. In assay [5], the half-maximal activity concentration (AC50) was 36.3 µM (active).
